Screens: PubChem, National Center for Advancing Translational Sciences (NCATS)
The sample as a whole holds a higher share of hits than the screen did.
Vaccinia Venus: qHTS for Stage-Specific Inhibitors of Vaccinia Orthopoxvirus: Venus Reporter Primary qHTS; Vaccinia virus Venus reporter expression, fluorescence; 330,000 compounds, 0.46% hits; Potency, µM (series often up to 36.5 µM), for the others: at the top dose activity change, negative = inhibition, hits mostly inhibitors; calls by dose curve; tested in A549 cells; note: potency is the fitted concentration of half-maximal effect; % is set by controls: 0 for no effect and ±100 for the full control effect; nearly all actives have a fitted effect of over 30% in size
VACV mCherry inh: qHTS for Stage-Specific Inhibitors of Vaccinia Orthopoxvirus: mCherry Reporter Primary qHTS. Potency, µM (series often up to 36.5 µM), for inactives: at the highest dose activity change, negative = inhibition, usual class: inhibitors. 310,000 compounds, 0.63% hits. AID 720579, 2013. Vaccinia virus mCherry reporter infection, fluorescence; calls by dose curve; tested in A549 cells; note: potency is the fitted concentration of half-maximal effect; % is set by controls: 0 for no effect and ±100 for the full control effect; nearly all actives have a fitted effect of over 35% in size
Shiga inhibitor: A qHTS for Small Molecule Inhibitors of Shiga Toxin | Vero cells, Shiga toxin protein synthesis inhibition reporter | inhibition, % at 38.7 µM | 290,000 compounds, 9.2% hits | AID 2315, 2010; in the data active = inhibition mostly above about 28%, no sharp cut-off; inactive = mostly below about 43%; note: 0% is about no effect
LASV entry inh: qHTS for Inhibitors of binding or entry into cells for Lassa Virus | 300,000 compounds, 1.2% hits | AID 540256, 2011 | Potency, µM (top dose mostly 37.9 µM), for the others: at the top dose activity change, negative = inhibition, usual class: inhibitors | Lassa virus pseudotype entry inhibition, cell reporter; calls by dose curve; tested in HEK293 cells; note: potency is the fitted concentration of half-maximal effect; % is set by controls: 0 for no effect and ±100 for the full control effect; nearly all actives have a fitted effect of over 50% in size
MARV entry inh: qHTS for inhibitors of binding or entry into cells for Marburg Virus; Marburg virus pseudotyped entry inhibition, cell reporter; Potency, µM (series often up to 37.8 µM), without a hit: at the highest dose activity change, negative = inhibition, usual class: inhibitors; 300,000 compounds, 1.8% hits; AID 540276, 2011; calls by dose curve; tested in HEK293 cells; note: potency is the fitted concentration of half-maximal effect; % is set by controls: 0 for no effect and ±100 for the full control effect
Cycloheximide cs: Cycloheximide Counterscreen for Small Molecule Inhibitors of Shiga Toxin. 300,000 compounds, 12% hits. AID 2314, 2010. max response, %. cell reporter, cycloheximide protein synthesis inhibition counterscreen; in the data active = max response mostly above about 13%, no sharp cut-off; inactive = mostly below about 14%; note: read at 38.3 µM for the half of the compounds with a filed dose; 0% is about no effect
The depositor's hits bear a star; i = inactive; ? = inconclusive; . = no result given; [ ] = remark or other dose.

SMILES	Vaccinia Venus	VACV mCherry inh	Shiga inhibitor	LASV entry inh	MARV entry inh	Cycloheximide cs
C=C(C)C1CC=C(C)/C(=N/NC(=O)CNc2ccc(OCC)cc2)C1 (centres undefined)	-2%	-15%	-17	-7%	28%	-4
Cc1ccc(S(=O)(=O)c2nc(-c3ccc(Cl)cc3)oc2N2CCCCCC2)cc1	3%	-7%	.	1%[46.1 µM]	?	.
CC(=O)c1c(C)[nH]c(C(=O)CSc2nnc(C)s2)c1C	-3%	-14%	92*	10%	-1%[46.1 µM]	44*
O=C(COc1ccccc1)Nc1ccccc1F	-9%	-20%	.	?	17%	33*
c1ccc(-c2cnc(C3CCCCC3)o2)cc1	-8%	i	.	9%[46.1 µM]	?	.
CCN(c1ccccc1)S(=O)(=O)c1ccc(C(=O)NC2CCCCC2)cc1	-16%	-6%	.	.	.	.
Cc1ccc(Cn2ncc(C)c2N)o1	.	.	-17	4%	0%	2
CC1(C)NC(=O)N(CCCCOc2ccc3ccccc3c2Cl)C1=O	.	.	88*	?	?	54*
COc1cccc(NC(=O)CSC2=C(C#N)C(c3ccco3)C3=C(CCCC3=O)N2)c1 (centres undefined)	?	?	92*	13µM*	-7%	36*
CCOc1ccc(C(=O)NCC(=O)N2CCCC2)cc1	-8%	-5%	50*	1%	2%[46.1 µM]	18
COC(=O)C(C)Oc1ccc(-c2nccc(-c3cccs3)n2)cc1 (centres undefined)	-11%	.	51*	-21%	16%	27*
Cc1cc(Cl)ccc1OCCCC(=O)N1CCCc2ccccc21	-20%	-13%	-6	1%	-13%	6
CCn1ccc(C(=O)N2CCOCC2)n1	-1%	-13%	-13	-14%	19%[46.1 µM]	11
CCCN1CNc2c(c(=O)[nH]c(=S)n2CCc2ccccc2OC)C1	-13%	-10%	.	.	.	.
CC(C)Oc1ccc(CNC(=O)C2CCN(C(=O)N3CC(C)Oc4ccccc43)CC2)cc1 (centres undefined)	-17%	-11%	.	?	.	.
C(=C\c1ccc2ccccc2n1)/c1cccnc1	-28%	?	.	.	.	.
CC(C)c1ccc(NC(=S)NC2CCCCCC2)cc1	-21%	i	69*	?	?	32*
CC(=O)Oc1ccc(Cl)cc1/C=C/c1ccc2ccccc2n1	?	-13%	76*	?	?	37*
Nc1ccccc1C(=O)N/N=C1\C2CN3CCN(C2)CC1(c1ccccc1)C3	-3%	-5%	81*	20%	9%	50*
CCOc1ccc(C(=O)Nc2ccc3c(c2)OCO3)cc1OCC	-1%	-3%	12	3%	-14%	0
O=C(/C=C1\SC(=O)N(CC(=O)Nc2ccc(Cl)cc2)C1=O)Nc1ccc(F)cc1	-4%	-14%	-1	23%	-22%	0
CCCCOC(=O)c1cc(=O)[nH]c2ccc(C)cc12	4%	i	1	20%[46.1 µM]	-6%[46.1 µM]	5
Cc1cc(N2CCCCC2)nc2ccccc12	2%	-8%	19	29%	-29%[46.1 µM]	11*
Cc1ccccc1N1C(=O)CC1(C#N)c1ccc(OCc2ccccc2)cc1 (centres undefined)	-7%	-22%	10	10µM*	?	1
S=C(NCC1CCCO1)Nc1ccc(Cl)cc1Cl (centres undefined)	-3%	-10%	143*	?	-18%	46*
SMILES	Vaccinia Venus	VACV mCherry inh	Shiga inhibitor	LASV entry inh	MARV entry inh	Cycloheximide cs
CNC(=O)C(=O)Nc1nc(C23CC4CC(CC(C4)C2)C3)cs1	-8%	-6%	8	22%	20%[46.1 µM]	16*
O=C(CSCc1c(Cl)cccc1Cl)Nc1ccc2c(c1)OCCO2	-16%	-5%	76*	5%	6%	59*
Cc1cnc(C(=O)Nc2ccc(-n3cnnn3)cc2)cn1	-16%	-2%	9	14%	4%	-2
CC1CCN(S(=O)(=O)c2cn(CC(=O)N3CCN(c4cccc(C(F)(F)F)c4)CC3)cn2)CC1	.	.	-4	.	.	-8
CC(C)(C)C(=O)Nc1ccc(C(=O)N/N=C/c2ccccc2OC(=O)c2ccc(Cl)cc2)cc1	?	7.9µM*	14	?	?	3
CCN1C(=O)/C(=C/c2ccc(N3CCCC3)cc2)NC1=S	36%	-14%	24	-12%	?	66*
Cc1cc(C(=O)N/N=C/c2sccc2C)no1	-4%	-14%	43*	10%	?	27*
CCSc1nnc(NC(=O)c2csc(C)c2)s1	.	.	49*	6%	17%	17*
Cc1cccc(N=N/C(=C\O)C(=O)c2cccs2)c1	-13%	-20%	93*	?	?	35*
NC(=O)c1ccsc1NC(=O)COc1ccccc1	.	.	86*	?	-16%	42*
CN(C)c1cc[n+](CC(=O)Nc2ccccc2C(F)(F)F)cc1	-6%	-3%	.	10%[46.1 µM]	?	-4
COc1ccc2c(c1)OC(C)CN(CC(=O)NCc1cn[nH]c1-c1ccc(F)cc1)C2 (centres undefined)	8%	-8%	.	.	.	.
CC(C)Cn1c(N)c(C(=O)COC(=O)c2cc(C3CC3)nc3ccccc23)c(=O)n(C)c1=O	?	-24%	-6	21µM*	-36%	-3
O=c1sc2ccccc2n1COc1ccc(Cl)cc1	-12%	i	72	5%	20%	35*
COc1cccc(C(=O)NCCCn2ccnc2)c1	.	.	-18	.	.	3
CN(Cc1nccs1)C(=O)c1cc(COc2cccc3cnccc23)on1	.	.	-6	.	.	5
COc1ccc(CNc2ccc(S(N)(=O)=O)cc2)cc1	-13%	-19%	-3	29%	2%	-1
COc1cc(/C=N/OCC(=O)Nc2cc(C)cc(C)c2)ccc1OCc1ccc(Cl)cc1	-14%	i	107*	?	?	92*
O=C(Nc1nccs1)c1ccc([N+](=O)[O-])cc1	-4%	-9%	30	-18%	8%[46.1 µM]	17
NNC(=O)c1cc(Br)cs1	7%	-16%	33*	-14%	-31%	26
Cc1cccc(OCCCC(=O)Nc2nccs2)c1	?	.	-9	-10%	-1%	1
O=c1oc2ccc(Br)cc2cc1-c1csc(-c2ccccc2)n1	-10%	-9%	.	?	.	.
Cc1c(C(=O)Nc2nccs2)oc2c(Cl)cccc12	-10%	-6%	.	?	-12%[46.1 µM]	.
CC(Cc1ccccc1)[n+]1cc(/N=C(\[O-])Nc2ccccc2)on1 (centres undefined)	-13%	-22%	28	23%	22%	17*
O=C(/C=C/c1ccc(O)c(O)c1)c1ccc(O)cc1O	.	.	35*	.	.	10*
